Test results taken from the supplement of paper PMC4466140.

Target: ScBbc1
Assay: SPOT peptide array binding signal intensity (averaged, normalized) (arbitrary units (background-subtracted, floor 0; scale differs between SH3 domains)); higher = stronger binding of the SH3 domain to the peptide
How it was run: (§1)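 The binding signal is the normalized, background-subtracted spot intensity averaged over replicates; its arbitrary units differ between domains. It was obtained by incubating 10 μg/ml GST-fused SH3 domains from four yeast species overnight at 4°C in TBS-based blocking buffer on cellulose membranes with synthetic 15-mer peptides, cysteines replaced by serines, then detecting with anti-GST antibody, HRP anti-mouse secondary and luminol.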

Binder | SPOT peptide array binding signal intensity
EQEEIAPSLPSRNSI | ≤ 0

Target: ScBem1-D1
Assay: as above
How it was run: as §1

Binder | SPOT peptide array binding signal intensity
EQEEIAPSLPSRNSI | ≤ 0

Target: ScBzz1-D1
Assay: as above
How it was run: as §1

Binder | SPOT peptide array binding signal intensity
EQEEIAPSLPSRNSI | 7

Target: ScBzz1-D2
Assay: as above
How it was run: as §1

Binder | SPOT peptide array binding signal intensity
EQEEIAPSLPSRNSI | 1

Target: ScCyk3
Assay: as above
How it was run: as §1

Binder | SPOT peptide array binding signal intensity
EQEEIAPSLPSRNSI | 1

Target: ScFus1
Assay: as above
How it was run: as §1

Binder | SPOT peptide array binding signal intensity
EQEEIAPSLPSRNSI | 1

Target: ScHof1
Assay: as above
How it was run: as §1

Binder | SPOT peptide array binding signal intensity
EQEEIAPSLPSRNSI | 1.5

Target: ScHse1
Assay: as above
How it was run: as §1

Binder | SPOT peptide array binding signal intensity
EQEEIAPSLPSRNSI | 7

Target: ScLsb1
Assay: as above
How it was run: as §1

Binder | SPOT peptide array binding signal intensity
EQEEIAPSLPSRNSI | 127

Target: ScLsb2
Assay: as above
How it was run: as §1

Binder | SPOT peptide array binding signal intensity
EQEEIAPSLPSRNSI | 8

Target: ScLsb3
Assay: as above
How it was run: as §1

Binder | SPOT peptide array binding signal intensity
EQEEIAPSLPSRNSI | 4150

Target: ScLsb4
Assay: as above
How it was run: as §1

Binder | SPOT peptide array binding signal intensity
EQEEIAPSLPSRNSI | 2440

Target: ScMyo3
Assay: as above
How it was run: as §1

Binder | SPOT peptide array binding signal intensity
EQEEIAPSLPSRNSI | ≤ 0

Target: ScMyo5
Assay: as above
How it was run: as §1

Binder | SPOT peptide array binding signal intensity
EQEEIAPSLPSRNSI | ≤ 0

Target: ScNbp2
Assay: as above
How it was run: as §1

Binder | SPOT peptide array binding signal intensity
EQEEIAPSLPSRNSI | 2.5

Target: ScPex13
Assay: as above
How it was run: as §1

Binder | SPOT peptide array binding signal intensity
EQEEIAPSLPSRNSI | 646

Target: ScRvs167
Assay: as above
How it was run: as §1

Binder | SPOT peptide array binding signal intensity
EQEEIAPSLPSRNSI | 244

Target: ScSho1
Assay: as above
How it was run: as §1

Binder | SPOT peptide array binding signal intensity
EQEEIAPSLPSRNSI | ≤ 0

Target: ScSla1-D1-D2
Assay: as above
How it was run: as §1

Binder | SPOT peptide array binding signal intensity
EQEEIAPSLPSRNSI | 1

Target: ScSla1-D3
Assay: as above
How it was run: as §1

Binder | SPOT peptide array binding signal intensity
EQEEIAPSLPSRNSI | 1

Target: SpAbp1-D1
Assay: as above
How it was run: as §1

Binder | SPOT peptide array binding signal intensity
EQEEIAPSLPSRNSI | 1

Target: SpBbc1
Assay: as above
How it was run: as §1

Binder | SPOT peptide array binding signal intensity
EQEEIAPSLPSRNSI | 2

Target: SpBzz1-D1
Assay: as above
How it was run: as §1

Binder | SPOT peptide array binding signal intensity
EQEEIAPSLPSRNSI | ≤ 0

Target: SpBzz1-D2
Assay: as above
How it was run: as §1

Binder | SPOT peptide array binding signal intensity
EQEEIAPSLPSRNSI | 1

Target: SpCyk3
Assay: as above
How it was run: as §1

Binder | SPOT peptide array binding signal intensity
EQEEIAPSLPSRNSI | ≤ 0

Target: SpHof1
Assay: as above
How it was run: as §1

Binder | SPOT peptide array binding signal intensity
EQEEIAPSLPSRNSI | 1

Target: SpHof1-2
Assay: as above
How it was run: as §1

Binder | SPOT peptide array binding signal intensity
EQEEIAPSLPSRNSI | ≤ 0

Target: SpHof1-3
Assay: as above
How it was run: as §1

Binder | SPOT peptide array binding signal intensity
EQEEIAPSLPSRNSI | 0.75

Target: SpHse1
Assay: as above
How it was run: as §1

Binder | SPOT peptide array binding signal intensity
EQEEIAPSLPSRNSI | ≤ 0

Target: SpLsb1
Assay: as above
How it was run: as §1

Binder | SPOT peptide array binding signal intensity
EQEEIAPSLPSRNSI | 13

Target: SpLsb4
Assay: as above
How it was run: as §1

Binder | SPOT peptide array binding signal intensity
EQEEIAPSLPSRNSI | 4140

Target: SpMyo1
Assay: as above
How it was run: as §1

Binder | SPOT peptide array binding signal intensity
EQEEIAPSLPSRNSI | ≤ 0

Target: SpNbp2
Assay: as above
How it was run: as §1

Binder | SPOT peptide array binding signal intensity
EQEEIAPSLPSRNSI | 5.5

Target: SpPex13
Assay: as above
How it was run: as §1

Binder | SPOT peptide array binding signal intensity
EQEEIAPSLPSRNSI | ≤ 0

Target: SpRvs167
Assay: as above
How it was run: as §1

Binder | SPOT peptide array binding signal intensity
EQEEIAPSLPSRNSI | 450

Target: SpSla1-D1-D2
Assay: as above
How it was run: as §1

Binder | SPOT peptide array binding signal intensity
EQEEIAPSLPSRNSI | 2

Target: SpSla1-D3
Assay: as above
How it was run: as §1

Binder | SPOT peptide array binding signal intensity
EQEEIAPSLPSRNSI | 1
